This is a sample that favours compounds with a hit; in the whole collection about 6% have one here.
D1 PAM: Potentiators of Human D1 Dopamine Receptor: qHTS; HEK293 TREx D1 cells, calcium flux, dopamine EC20 potentiation; potentiation, % at 10 µM; actives 0.036% (n = 360,000); AID 504651, 2011; in the data active = potentiation above about 30%; note: 0% is about no effect
Target sequence (P21728 whole entry, looked up): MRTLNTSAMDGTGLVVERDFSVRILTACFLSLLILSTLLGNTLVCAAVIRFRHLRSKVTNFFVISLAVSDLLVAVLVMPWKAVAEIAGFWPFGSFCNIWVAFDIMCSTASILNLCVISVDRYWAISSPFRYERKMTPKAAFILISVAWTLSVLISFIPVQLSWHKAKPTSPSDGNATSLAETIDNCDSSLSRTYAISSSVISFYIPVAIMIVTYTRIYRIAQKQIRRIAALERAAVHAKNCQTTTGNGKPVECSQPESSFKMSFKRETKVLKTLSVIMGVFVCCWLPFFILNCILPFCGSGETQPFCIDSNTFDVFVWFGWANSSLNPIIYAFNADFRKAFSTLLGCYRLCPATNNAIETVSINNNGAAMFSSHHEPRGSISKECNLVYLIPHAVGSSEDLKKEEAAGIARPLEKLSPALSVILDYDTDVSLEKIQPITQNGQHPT
D1 antag: Antagonist of Human D 1 Dopamine Receptor: qHTS; actives 3.2% (n = 360,000); D(1A) dopamine receptor (Homo sapiens), P21728; HEK293 TREx D1 cells, calcium flux, dopamine EC80; active compounds read low; activity change, negative = inhibition, % at 10 µM; AID 504652, 2011; in the data active = activity change below about -30%; note: % is set by controls: 0 for no effect and ±100 for the full control effect
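Compound effects on dopamine-evoked calcium signalling were measured in tetracycline-induced HEK293 Trex D1 cells. Dopamine at EC80 followed a 180 s compound pre-read, and fluorescence was tracked kinetically for 180 s more.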
D1 agonist: Allosteric Agonists of the Human D1 Dopamine Receptor: qHTS | D(1A) dopamine receptor (Homo sapiens), P21728 | HEK293 T-REx D1 cells, calcium flux, agonist mode | activation, % at 2 µM | actives 1% (n = 360,000) | AID 504660, 2011; in the data active = activation above about 30%; note: 0% is about no effect
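Agonism was scored from calcium flux recorded over 180 s (1 read/s) after pintool compound addition, following a 10-cycle baseline. Cells were inducible force-coupled HEK293 TREx D1, plated overnight at 30 C and loaded with no-wash calcium dye.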
D3 ag: qHTS of D3 Dopamine Receptor Agonist: qHTS. D(3) dopamine receptor (Homo sapiens), P35462. D3R DiscoveRx beta-arrestin cells, luminescence, 90 min. max activation, %. actives 0.58% (n = 410,000). AID 652048, 2013; in the data active = max activation above about 30%; note: 0% is about no effect
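Cells at 1500/well, incubated overnight, then treated with pinned compounds (dopamine as control) for 90 min at 37 degrees C. DiscoveRx reagent added for 30 - 60 minutes at room temperature; luminescence read.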
DRD3 antagonist: qHTS of D3 Dopamine Receptor Antagonist: qHTS. D(3) dopamine receptor (Homo sapiens), P35462. D3R cells, DiscoveRx beta-arrestin luminescence, antagonist mode; active compounds read low. max response, negative = inhibition, %. actives 2.5% (n = 360,000). AID 652054, 2013; in the data active = max response below about -50%; note: % is set by controls: 0 for no effect and ±100 for the full control effect
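Cells plated overnight at 1500 cells/well, then exposed to library compounds with dopamine controls for 90 minutes at 37 degrees C. DiscoveRx reagent added for 30–60 minutes at room temperature; luminescence read, quantitative HTS format.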
The depositor's hits bear a star.

What do the screens show for `Clc1ccc(Nc2ccc(Cl)nn2)cc1`?
D1 PAM: -1.6; D1 antag: -26.0; D1 agonist: -0.5; D3 ag: 4.5; DRD3 antagonist: 12.8

How did CCOc1ccc(NC(=O)c2cc(S(=O)(=O)N3CCCCCC3)cn2C)cc1 do in these assays?
D1 PAM: -2.5; D1 antag: -25.6; D1 agonist: 0.8; D3 ag: 5.4

What do the screens show for `CCOC(=O)C(CCCOc1cccc(OC)c1)C(=O)OCC`?
D1 PAM: -0.2; D1 antag: -34.3*; D1 agonist: 9.9; D3 ag: -3.5; DRD3 antagonist: -8.7

What do the screens show for `N#Cc1ccc2c(c1)C[C@]1(CCCCN3C(=O)c4ccccc4C3=O)Oc3c(c(=O)oc4ccccc34)C2O1`?
D1 PAM: -1.1; D1 antag: 6.9; D1 agonist: 1.3

Results for O=C(NCn1ccc(=O)[nH]c1=S)c1ccccc1 ?
D1 PAM: 3.5; D1 antag: -45.6*; D1 agonist: 0.1; D3 ag: 9.6; DRD3 antagonist: 11.0

Results for CCN(CC)CCNC(=O)c1ccc(NC(=O)c2cccc(S(=O)(=O)Nc3ccc(C)cc3)c2)cc1 ?
D1 PAM: -18.6; D1 antag: -77.0*; D1 agonist: 1.2; D3 ag: -2.8; DRD3 antagonist: -4.3

How did COc1ccc(C(=O)NNC(=S)NC(=O)c2ccc(F)cc2)cc1Br do in these assays?
D3 ag: 4.5; DRD3 antagonist: 91.7

What do the screens show for `COc1cccc(CNC(=O)Nc2ccc3c(c2)N(C)C(=O)c2ccccc2S3)c1`?
D1 PAM: -2.1; D1 antag: -11.5; D1 agonist: -2.2; D3 ag: -5.8

Results for COc1cc(NC(=O)C2=C(C)OCCS2)c(Cl)cc1C(=O)NCCN(C)C ?
D1 PAM: 5.0; D1 antag: -1.4; D1 agonist: 1.5; D3 ag: -11.2; DRD3 antagonist: -52.4*

How did Cc1cnc(C(=O)OCC(=O)c2ccc(Br)s2)cn1 do in these assays?
D1 PAM: 7.1; D1 antag: 2.7; D1 agonist: 3.5; D3 ag: -7.6; DRD3 antagonist: -14.6

What do the screens show for `CC(C)(NC(=O)c1cc(Cl)c2ccccc2c1O)C(=O)O`?
D1 PAM: 0.2; D1 antag: -30.5*; D1 agonist: 0.3; D3 ag: 3.4; DRD3 antagonist: 10.7

What do the screens show for `OC(c1ccccc1)C1CN(Cc2ccccc2)CCC1(O)c1ccccc1` (stereo not drawn)?
D1 PAM: 1.4; D1 antag: -12.4; D1 agonist: 0.7; D3 ag: -37.0; DRD3 antagonist: -58.5*

What do the screens show for `COc1cc(/C=N/Nc2nc(Nc3ccccc3)nc(-n3nc(C)cc3C)n2)cc(OC)c1OC`?
D1 PAM: 0.5; D1 antag: 1.4; D1 agonist: -0.1; D3 ag: 16.8; DRD3 antagonist: 1.2

What do the screens show for `CCN1C(=O)c2ccccc2Sc2ccc(C(=O)NCCCN(CC(C)C)CC(C)C)cc21`?
D1 PAM: 1.7; D1 antag: 6.7; D1 agonist: 4.2; D3 ag: -23.7; DRD3 antagonist: 17.2

How did Nc1nc(CN2CCN(c3ccccc3)CC2)nc(Nc2ccc(Cl)cc2)n1 do in these assays?
D1 PAM: -6.5; D1 antag: -40.1*; D1 agonist: 0.5; D3 ag: -4.8; DRD3 antagonist: 2.2

What do the screens show for `CCSC(=O)N=Nc1ccc(O)cc1`?
D3 ag: -15.5; DRD3 antagonist: -1.4

What do the screens show for `OCCN1CCN(CC(O)COc2ccc(C34CC5CC(CC(C5)C3)C4)cc2)CC1` (stereo not drawn)?
D1 PAM: -3.0; D1 antag: -41.8*; D1 agonist: 63.0*; D3 ag: -7.2; DRD3 antagonist: -27.2

How did COc1ccc(S(=O)(=O)N(CCc2ccccc2)CC(=O)Nc2cc(C)cc(C)c2)cc1OC do in these assays?
D1 PAM: 1.0; D1 antag: -36.2*; D1 agonist: 6.7; D3 ag: -9.6

What do the screens show for `COc1ccc(OCCOC(=O)c2cc(S(=O)(=O)N3CCOCC3)c(Cl)cc2Cl)cc1`?
D1 PAM: -10.7; D1 antag: -6.3; D1 agonist: 13.8; D3 ag: 3.7; DRD3 antagonist: 0.0

How did Cc1ccc(CN2CCCn3nc(C(=O)NCCc4cccc(C)c4)cc3C2=O)cc1 do in these assays?
D1 PAM: 0.3; D1 antag: -11.5; D1 agonist: 6.1; D3 ag: -3.2

How did CCOc1ccc(-c2cc(C(=O)NCc3ccccc3Cl)c3ccccc3n2)cc1 do in these assays?
D1 PAM: -2.2; D1 antag: -36.2*; D1 agonist: -1.7; D3 ag: -1.1

Results for N=c1sccn1CC(=O)Nc1ccc(S(N)(=O)=O)cc1 ?
D1 PAM: -3.0; D1 antag: 4.2; D1 agonist: 2.1; D3 ag: 1.7; DRD3 antagonist: 0.8

How did COc1ccc(CCN(C)C(=O)C2CC(=O)N(Cc3ccc(C)cc3)C2)cc1OC (stereo not drawn) do in these assays?
D1 antag: -34.1*; D1 agonist: 1.8; D3 ag: -0.9; DRD3 antagonist: -1.5

What do the screens show for `CCc1nc(NC(C)(C)C)c2cnn(-c3ccccc3)c2n1`?
D1 PAM: 5.7; D1 antag: 32.1; D1 agonist: 32.4*; D3 ag: 2.9; DRD3 antagonist: -6.3

Results for CN(C)S(=O)(=O)c1ccc(NC(=O)C2CC3C=CC2C3)cc1 (stereo not drawn) ?
D1 PAM: -2.3; D1 antag: -30.2*; D1 agonist: 0.9; D3 ag: -3.1; DRD3 antagonist: -5.8

Results for COc1ccc2ccccc2c1CNC(C)CCc1ccccc1 (stereo not drawn) ?
D1 PAM: -3.6; D1 antag: 27.1; D1 agonist: 6.8; D3 ag: -15.9; DRD3 antagonist: inconclusive

How did COC(=O)c1scc(C)c1NC(=O)Nc1ccccc1 do in these assays?
D1 PAM: 4.5; D1 antag: 3.4; D1 agonist: 1.4; D3 ag: -12.5; DRD3 antagonist: 32.9

How did Cc1cccc(N=Nc2ccc(O)c3ncccc23)c1 do in these assays?
D1 PAM: 10.7; D1 antag: 27.9; D1 agonist: 29.5; D3 ag: -1.6; DRD3 antagonist: -100.7*

How did CCOC(=O)c1cc(C#N)c(N2CCCC2)nc1-c1ccccc1 do in these assays?
D1 PAM: -2.6; D1 antag: 5.5; D1 agonist: 4.0; D3 ag: 5.0; DRD3 antagonist: 0.0

Results for CCOC(=O)N1CCN(C(=O)c2cc3c(-c4cccc(OC)c4)nn(C)c3s2)CC1 ?
D1 PAM: 0.5; D1 antag: 4.9; D1 agonist: 0.0; D3 ag: 7.3; DRD3 antagonist: 52.2
